# Reference: paper PMC7862700, “An all-to-all approach to the identification of sequence-specific readers for epigenetic DNA modifications on cytosine”
# Key:
# Assay in all cases: DAPPL (digital affinity profiling via proximity ligation, sequencing); 10 mM Tris-HCl pH 7.5, 50 mM NaCl, 1 mM DTT, 4% glycerol, room temperature, 30 min; GST-TFs on glutathione beads, 16-mer random dsDNA library, 0.1% formaldehyde crosslink after washing; high values mean tight binding
# FLI1 = target: T1, FLI1 (Homo sapiens, UniProt Q01543 1-452); settings: protein: recombinant; tags: N-terminal GST; dsDNA, one strand shown
# T1 sequence: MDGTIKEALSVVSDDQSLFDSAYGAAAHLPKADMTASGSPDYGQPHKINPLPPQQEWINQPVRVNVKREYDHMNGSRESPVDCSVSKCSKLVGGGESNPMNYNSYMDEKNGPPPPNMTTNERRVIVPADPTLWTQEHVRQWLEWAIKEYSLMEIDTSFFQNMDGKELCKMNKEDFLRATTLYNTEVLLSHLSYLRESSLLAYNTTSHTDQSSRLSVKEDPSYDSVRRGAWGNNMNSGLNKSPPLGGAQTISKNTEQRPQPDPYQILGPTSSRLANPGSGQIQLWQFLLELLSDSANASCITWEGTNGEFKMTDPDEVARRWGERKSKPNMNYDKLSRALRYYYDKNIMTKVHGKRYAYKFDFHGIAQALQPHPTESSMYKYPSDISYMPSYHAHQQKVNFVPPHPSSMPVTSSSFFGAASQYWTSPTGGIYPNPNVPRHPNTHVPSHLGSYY
# In short: (§1)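 After expression in yeast as GST fusions, human transcription factors were bound to glutathione beads, DNA-barcoded and mixed with a tag-only sample. The pools were incubated with 200 nmole of a 16-mer random double-stranded DNA library in Tris/NaCl/DTT/glycerol buffer (30 min, room temperature), washed and crosslinked with 0.1% formaldehyde. Proximity ligation with BsaI/T4 ligase ran for 1 h at 37 °C, before PCR amplification and sequencing on an Illumina NextSeq500. Binding signal is a hexamer's read frequency for a factor divided by its frequency for the tag-only sample.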
# ELK1 = target: T2, ELK1 (Homo sapiens, UniProt P19419 1-428); settings: protein: recombinant; tags: N-terminal GST; dsDNA, one strand shown
# T2 sequence: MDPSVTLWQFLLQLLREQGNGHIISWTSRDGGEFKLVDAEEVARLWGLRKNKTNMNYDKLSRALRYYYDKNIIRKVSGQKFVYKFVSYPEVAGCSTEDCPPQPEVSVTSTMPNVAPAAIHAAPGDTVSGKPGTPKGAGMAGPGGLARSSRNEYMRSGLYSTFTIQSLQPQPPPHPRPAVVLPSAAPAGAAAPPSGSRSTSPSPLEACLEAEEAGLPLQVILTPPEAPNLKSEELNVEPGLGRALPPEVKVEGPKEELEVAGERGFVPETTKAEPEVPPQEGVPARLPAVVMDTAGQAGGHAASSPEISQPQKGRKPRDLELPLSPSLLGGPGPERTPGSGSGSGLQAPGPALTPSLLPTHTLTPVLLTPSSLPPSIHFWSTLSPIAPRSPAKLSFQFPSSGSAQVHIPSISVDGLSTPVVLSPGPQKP
# In short: as §1
# GABPA = target: T3, GABPA (Homo sapiens, UniProt Q06546 1-454); settings: protein: recombinant; tags: N-terminal GST; dsDNA, one strand shown
# T3 sequence: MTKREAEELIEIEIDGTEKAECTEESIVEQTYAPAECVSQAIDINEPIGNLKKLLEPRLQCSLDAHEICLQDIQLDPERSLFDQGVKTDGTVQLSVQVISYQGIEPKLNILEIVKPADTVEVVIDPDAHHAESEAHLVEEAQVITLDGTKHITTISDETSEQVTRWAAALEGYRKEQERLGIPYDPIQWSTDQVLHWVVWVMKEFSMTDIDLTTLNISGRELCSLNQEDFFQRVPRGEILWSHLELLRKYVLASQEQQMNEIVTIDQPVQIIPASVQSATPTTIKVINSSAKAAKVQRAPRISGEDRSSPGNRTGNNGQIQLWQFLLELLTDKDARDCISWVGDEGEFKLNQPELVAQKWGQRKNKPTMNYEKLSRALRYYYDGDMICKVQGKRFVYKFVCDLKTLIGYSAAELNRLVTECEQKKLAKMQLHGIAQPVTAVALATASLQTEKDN
# In short: as §1
# ERG = target: T4, ERG (Homo sapiens, UniProt P11308 1-479); settings: protein: recombinant; tags: N-terminal GST; dsDNA, one strand shown
# T4 sequence: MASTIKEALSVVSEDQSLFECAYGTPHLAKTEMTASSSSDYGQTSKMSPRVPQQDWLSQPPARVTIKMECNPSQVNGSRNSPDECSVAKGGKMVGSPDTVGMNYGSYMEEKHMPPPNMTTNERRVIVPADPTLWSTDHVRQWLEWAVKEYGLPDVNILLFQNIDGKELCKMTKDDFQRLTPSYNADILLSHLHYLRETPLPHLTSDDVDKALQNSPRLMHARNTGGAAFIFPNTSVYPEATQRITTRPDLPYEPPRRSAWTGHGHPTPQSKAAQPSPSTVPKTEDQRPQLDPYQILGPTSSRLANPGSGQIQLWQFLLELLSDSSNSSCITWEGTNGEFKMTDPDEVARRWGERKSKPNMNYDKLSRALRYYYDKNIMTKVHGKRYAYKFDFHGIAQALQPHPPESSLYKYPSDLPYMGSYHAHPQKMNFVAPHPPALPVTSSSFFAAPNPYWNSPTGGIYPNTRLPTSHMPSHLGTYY
# In short: as §1
# ELF1 = ELF1 (Homo sapiens, UniProt P32519 1-619); settings: protein: recombinant; tags: N-terminal GST; dsDNA, one strand shown
# Sequence of ELF1 (P32519 whole entry): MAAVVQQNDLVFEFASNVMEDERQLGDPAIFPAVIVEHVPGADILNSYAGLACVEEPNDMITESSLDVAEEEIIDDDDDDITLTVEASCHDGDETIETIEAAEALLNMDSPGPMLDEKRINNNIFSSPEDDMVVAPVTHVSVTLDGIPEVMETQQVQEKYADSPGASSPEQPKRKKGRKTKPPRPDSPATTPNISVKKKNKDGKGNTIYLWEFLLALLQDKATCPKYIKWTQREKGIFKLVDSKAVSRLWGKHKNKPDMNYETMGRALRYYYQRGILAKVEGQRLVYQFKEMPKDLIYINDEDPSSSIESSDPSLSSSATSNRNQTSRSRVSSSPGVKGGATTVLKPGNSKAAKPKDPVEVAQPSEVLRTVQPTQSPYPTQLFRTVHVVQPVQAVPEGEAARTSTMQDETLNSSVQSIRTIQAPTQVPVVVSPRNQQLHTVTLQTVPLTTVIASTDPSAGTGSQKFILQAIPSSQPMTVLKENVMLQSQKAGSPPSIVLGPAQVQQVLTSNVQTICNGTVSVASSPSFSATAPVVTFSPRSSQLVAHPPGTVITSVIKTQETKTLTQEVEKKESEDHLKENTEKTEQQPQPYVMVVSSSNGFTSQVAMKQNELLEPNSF
# In short: as §1
# EHF = target: T5, EHF (Homo sapiens, UniProt Q9NZC4 1-300); settings: protein: recombinant; tags: N-terminal GST; dsDNA, one strand shown
# T5 sequence: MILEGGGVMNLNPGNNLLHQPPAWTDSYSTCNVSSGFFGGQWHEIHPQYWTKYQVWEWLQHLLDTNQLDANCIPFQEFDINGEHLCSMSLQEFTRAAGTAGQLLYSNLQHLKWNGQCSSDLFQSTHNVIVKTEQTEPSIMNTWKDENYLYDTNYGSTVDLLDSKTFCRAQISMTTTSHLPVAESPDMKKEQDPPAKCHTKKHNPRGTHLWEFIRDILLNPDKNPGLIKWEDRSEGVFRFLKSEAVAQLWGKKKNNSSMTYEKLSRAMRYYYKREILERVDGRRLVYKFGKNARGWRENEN
# In short: as §1
# SPI1 = SPI1 (Homo sapiens, UniProt P17947 1-270); settings: protein: recombinant; tags: N-terminal GST; dsDNA, one strand shown
# In short: as §1
# SPIB = SPIB (Homo sapiens, UniProt Q01892 1-262); settings: protein: recombinant; tags: N-terminal GST; dsDNA, one strand shown
# Sequence of SPIB (Q01892 whole entry): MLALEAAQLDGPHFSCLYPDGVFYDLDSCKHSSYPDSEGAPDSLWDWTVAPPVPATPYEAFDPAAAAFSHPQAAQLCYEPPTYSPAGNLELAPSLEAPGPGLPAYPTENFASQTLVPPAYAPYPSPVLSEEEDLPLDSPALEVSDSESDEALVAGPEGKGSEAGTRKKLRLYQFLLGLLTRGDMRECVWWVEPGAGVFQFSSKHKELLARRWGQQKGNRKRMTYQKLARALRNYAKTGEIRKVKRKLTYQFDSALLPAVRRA
# In short: as §1
# ELK3 = target: T6, ELK3 (Homo sapiens, UniProt P41970 1-407); settings: protein: recombinant; tags: N-terminal GST; dsDNA, one strand shown
# T6 sequence: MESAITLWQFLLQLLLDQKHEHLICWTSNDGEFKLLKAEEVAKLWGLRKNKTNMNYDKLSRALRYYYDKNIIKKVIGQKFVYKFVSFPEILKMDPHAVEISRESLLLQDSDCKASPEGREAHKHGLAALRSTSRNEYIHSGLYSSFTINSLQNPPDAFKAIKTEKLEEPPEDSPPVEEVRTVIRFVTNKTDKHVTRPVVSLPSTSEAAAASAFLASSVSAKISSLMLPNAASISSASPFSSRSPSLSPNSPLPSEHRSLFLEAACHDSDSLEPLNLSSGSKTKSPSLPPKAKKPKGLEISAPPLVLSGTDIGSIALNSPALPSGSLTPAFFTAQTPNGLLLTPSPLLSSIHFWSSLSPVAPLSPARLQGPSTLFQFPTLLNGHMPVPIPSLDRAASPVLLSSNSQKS
# In short: as §1
# FEV = target: T7, FEV (Homo sapiens, UniProt Q99581 1-238); settings: protein: recombinant; tags: N-terminal GST; dsDNA, one strand shown
# T7 sequence: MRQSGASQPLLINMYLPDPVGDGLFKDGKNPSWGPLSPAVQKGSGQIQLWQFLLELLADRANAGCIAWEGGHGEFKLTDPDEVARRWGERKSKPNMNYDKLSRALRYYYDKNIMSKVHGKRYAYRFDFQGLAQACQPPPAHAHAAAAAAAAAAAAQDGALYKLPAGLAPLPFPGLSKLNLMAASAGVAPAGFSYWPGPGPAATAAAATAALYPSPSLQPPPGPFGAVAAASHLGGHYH
# In short: as §1
# ETV5 = ETV5 (Homo sapiens, UniProt P41161 1-510); settings: protein: recombinant; tags: N-terminal GST; dsDNA, one strand shown
# Sequence of ETV5 (P41161 whole entry): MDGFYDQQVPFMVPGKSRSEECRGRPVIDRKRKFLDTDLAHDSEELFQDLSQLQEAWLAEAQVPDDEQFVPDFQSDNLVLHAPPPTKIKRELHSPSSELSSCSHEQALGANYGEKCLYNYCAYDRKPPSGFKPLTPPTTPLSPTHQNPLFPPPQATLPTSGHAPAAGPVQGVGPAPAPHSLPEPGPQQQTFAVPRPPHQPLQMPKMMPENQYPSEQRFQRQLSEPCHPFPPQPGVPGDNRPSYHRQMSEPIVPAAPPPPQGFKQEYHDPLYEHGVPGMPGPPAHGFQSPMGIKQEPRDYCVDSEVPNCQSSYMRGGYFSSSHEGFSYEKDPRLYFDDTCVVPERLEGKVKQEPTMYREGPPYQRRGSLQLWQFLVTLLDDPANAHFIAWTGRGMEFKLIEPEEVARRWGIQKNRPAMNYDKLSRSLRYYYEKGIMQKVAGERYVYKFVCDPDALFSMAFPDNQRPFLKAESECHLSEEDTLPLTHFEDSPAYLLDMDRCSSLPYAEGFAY
# In short: as §1
# HSF1 = HSF1 (Homo sapiens, UniProt Q00613 1-529); settings: protein: recombinant; tags: N-terminal GST; chain copies: 3; dsDNA, one strand shown
# Sequence of HSF1 (Q00613 whole entry): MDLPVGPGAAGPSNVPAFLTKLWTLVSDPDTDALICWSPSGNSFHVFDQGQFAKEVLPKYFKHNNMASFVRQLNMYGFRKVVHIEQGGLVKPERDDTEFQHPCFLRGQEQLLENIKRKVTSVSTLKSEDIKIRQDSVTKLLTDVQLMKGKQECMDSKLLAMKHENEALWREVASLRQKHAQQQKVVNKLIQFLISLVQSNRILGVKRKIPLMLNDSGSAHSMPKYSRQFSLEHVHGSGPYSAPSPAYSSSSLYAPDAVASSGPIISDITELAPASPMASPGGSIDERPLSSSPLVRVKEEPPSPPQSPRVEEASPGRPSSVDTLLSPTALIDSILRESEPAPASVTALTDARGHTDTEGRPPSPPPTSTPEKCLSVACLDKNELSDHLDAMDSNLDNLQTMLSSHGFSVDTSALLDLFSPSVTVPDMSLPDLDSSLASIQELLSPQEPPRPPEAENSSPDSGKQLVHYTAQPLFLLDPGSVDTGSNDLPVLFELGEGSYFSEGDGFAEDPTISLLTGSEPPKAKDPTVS
# In short: as §1
# SPIC = target: T8, SPIC (Homo sapiens, UniProt Q8N5J4 1-248); settings: protein: recombinant; tags: N-terminal GST; dsDNA, one strand shown
# T8 sequence: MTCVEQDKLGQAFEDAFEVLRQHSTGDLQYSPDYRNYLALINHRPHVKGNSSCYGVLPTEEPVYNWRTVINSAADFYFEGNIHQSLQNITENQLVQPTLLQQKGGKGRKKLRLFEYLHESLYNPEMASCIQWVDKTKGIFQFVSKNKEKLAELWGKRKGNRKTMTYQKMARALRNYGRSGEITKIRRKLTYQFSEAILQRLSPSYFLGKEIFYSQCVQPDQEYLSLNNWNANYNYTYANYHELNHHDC
# In short: as §1
# ELF4 = ELF4 (Homo sapiens, UniProt Q99607 1-663); settings: protein: recombinant; tags: N-terminal GST; dsDNA, one strand shown
# Sequence of ELF4 (Q99607 whole entry): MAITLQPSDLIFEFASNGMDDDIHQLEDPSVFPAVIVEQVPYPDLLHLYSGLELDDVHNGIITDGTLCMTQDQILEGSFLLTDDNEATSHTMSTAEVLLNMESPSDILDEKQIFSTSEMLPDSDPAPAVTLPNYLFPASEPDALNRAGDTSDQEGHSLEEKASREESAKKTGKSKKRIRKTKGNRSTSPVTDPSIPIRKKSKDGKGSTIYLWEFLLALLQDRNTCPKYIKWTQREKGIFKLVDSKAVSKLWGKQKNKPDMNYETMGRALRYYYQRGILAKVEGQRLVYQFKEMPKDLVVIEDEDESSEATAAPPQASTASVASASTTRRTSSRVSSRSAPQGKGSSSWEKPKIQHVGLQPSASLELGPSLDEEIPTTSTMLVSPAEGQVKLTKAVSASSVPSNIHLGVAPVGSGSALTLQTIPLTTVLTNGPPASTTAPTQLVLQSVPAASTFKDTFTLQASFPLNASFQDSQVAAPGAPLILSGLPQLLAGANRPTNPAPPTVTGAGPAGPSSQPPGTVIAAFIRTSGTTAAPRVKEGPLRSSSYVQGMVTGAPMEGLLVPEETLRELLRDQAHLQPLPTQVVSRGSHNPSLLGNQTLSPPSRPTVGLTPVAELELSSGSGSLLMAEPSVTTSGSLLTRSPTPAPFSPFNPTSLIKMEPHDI
# In short: as §1
# ELK4 = target: T9, ELK4 (Homo sapiens, UniProt P28324-2 1-405); settings: protein: recombinant; tags: N-terminal GST; dsDNA, one strand shown
# T9 sequence: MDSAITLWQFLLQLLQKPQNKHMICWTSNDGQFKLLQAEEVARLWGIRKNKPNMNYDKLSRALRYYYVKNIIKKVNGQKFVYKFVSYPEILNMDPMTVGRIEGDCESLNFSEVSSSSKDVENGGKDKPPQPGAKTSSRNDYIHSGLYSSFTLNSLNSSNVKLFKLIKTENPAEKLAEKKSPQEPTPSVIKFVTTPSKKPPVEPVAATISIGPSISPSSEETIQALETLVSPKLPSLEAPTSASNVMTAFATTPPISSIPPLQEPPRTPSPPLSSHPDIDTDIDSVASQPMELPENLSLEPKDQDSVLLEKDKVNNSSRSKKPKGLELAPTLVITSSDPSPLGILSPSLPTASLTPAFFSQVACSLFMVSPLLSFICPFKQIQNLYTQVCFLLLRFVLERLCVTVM
# In short: as §1
# ETV2 = target: T10, ETV2 (Homo sapiens, UniProt O00321 1-342); settings: protein: recombinant; tags: N-terminal GST; dsDNA, one strand shown
# T10 sequence: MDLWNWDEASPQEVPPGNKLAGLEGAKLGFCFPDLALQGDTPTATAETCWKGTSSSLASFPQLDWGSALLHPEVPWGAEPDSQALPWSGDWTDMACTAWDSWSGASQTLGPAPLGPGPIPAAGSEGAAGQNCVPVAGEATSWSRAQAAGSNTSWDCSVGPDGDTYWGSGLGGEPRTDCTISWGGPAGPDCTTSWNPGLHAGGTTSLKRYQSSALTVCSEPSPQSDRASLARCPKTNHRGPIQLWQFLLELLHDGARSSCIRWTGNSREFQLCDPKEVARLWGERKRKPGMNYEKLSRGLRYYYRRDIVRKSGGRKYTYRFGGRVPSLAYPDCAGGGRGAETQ
# In short: as §1
# ELF3 = target: T11, ELF3 (Homo sapiens, UniProt P78545 1-371); settings: protein: recombinant; tags: N-terminal GST; dsDNA, one strand shown
# T11 sequence: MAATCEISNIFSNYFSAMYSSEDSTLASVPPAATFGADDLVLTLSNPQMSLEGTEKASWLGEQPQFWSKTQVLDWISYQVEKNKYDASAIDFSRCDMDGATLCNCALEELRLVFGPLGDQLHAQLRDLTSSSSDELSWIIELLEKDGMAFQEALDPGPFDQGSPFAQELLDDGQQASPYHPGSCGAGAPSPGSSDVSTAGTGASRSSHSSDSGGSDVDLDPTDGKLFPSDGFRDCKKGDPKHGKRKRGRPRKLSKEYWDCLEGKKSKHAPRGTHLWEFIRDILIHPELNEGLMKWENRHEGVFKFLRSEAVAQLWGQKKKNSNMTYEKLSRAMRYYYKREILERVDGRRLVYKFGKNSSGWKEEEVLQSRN
# In short: as §1
# CRX = CRX (Homo sapiens, UniProt O43186 1-299); settings: protein: recombinant; tags: N-terminal GST; dsDNA, one strand shown
# Sequence of CRX (O43186 whole entry): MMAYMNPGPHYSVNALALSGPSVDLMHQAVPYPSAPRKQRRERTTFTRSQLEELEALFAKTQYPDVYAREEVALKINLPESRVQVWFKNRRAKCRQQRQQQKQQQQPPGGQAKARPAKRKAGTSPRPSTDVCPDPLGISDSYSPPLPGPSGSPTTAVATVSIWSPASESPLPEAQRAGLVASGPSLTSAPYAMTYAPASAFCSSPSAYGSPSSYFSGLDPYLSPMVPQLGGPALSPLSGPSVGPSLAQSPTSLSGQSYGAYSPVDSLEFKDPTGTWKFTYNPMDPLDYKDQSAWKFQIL
# In short: as §1
# ETV1 = ETV1 (Homo sapiens, UniProt P50549 1-477); settings: protein: recombinant; tags: N-terminal GST; dsDNA, one strand shown
# Sequence of ETV1 (P50549 whole entry): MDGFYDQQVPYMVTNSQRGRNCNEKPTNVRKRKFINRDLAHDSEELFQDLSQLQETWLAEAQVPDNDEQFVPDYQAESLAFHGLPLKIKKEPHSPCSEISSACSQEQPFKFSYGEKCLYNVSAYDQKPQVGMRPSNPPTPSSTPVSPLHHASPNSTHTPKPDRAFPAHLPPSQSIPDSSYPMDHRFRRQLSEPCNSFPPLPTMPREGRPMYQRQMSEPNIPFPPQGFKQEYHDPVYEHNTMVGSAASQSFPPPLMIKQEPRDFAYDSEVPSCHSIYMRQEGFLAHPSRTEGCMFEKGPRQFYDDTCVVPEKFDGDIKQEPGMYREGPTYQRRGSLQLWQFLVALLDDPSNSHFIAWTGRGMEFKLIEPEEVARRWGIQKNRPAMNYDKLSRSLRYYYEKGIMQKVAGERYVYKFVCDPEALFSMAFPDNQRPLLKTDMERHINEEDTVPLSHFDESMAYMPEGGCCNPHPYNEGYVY
# In short: as §1
sequence,measurement,setting,value
CTTGCT,binding signal,FLI1,"1.51 fold enrichment (6-mer frequency, TF over GST control)"
same,binding signal,ELK1,"1.35 fold enrichment (6-mer frequency, TF over GST control)"
same,binding signal,GABPA,"1.38 fold enrichment (6-mer frequency, TF over GST control)"
same,binding signal,ERG,"1.21 fold enrichment (6-mer frequency, TF over GST control)"
same,binding signal,ELF1,"1.33 fold enrichment (6-mer frequency, TF over GST control)"
same,binding signal,EHF,"1.25 fold enrichment (6-mer frequency, TF over GST control)"
same,binding signal,SPI1,"1.44 fold enrichment (6-mer frequency, TF over GST control)"
same,binding signal,SPIB,"1.34 fold enrichment (6-mer frequency, TF over GST control)"
same,binding signal,ELK3,"1.25 fold enrichment (6-mer frequency, TF over GST control)"
same,binding signal,FEV,"1.25 fold enrichment (6-mer frequency, TF over GST control)"
same,binding signal,ETV5,"1.39 fold enrichment (6-mer frequency, TF over GST control)"
same,binding signal,HSF1,"1.24 fold enrichment (6-mer frequency, TF over GST control)"
same,binding signal,SPIC,"1.52 fold enrichment (6-mer frequency, TF over GST control)"
same,binding signal,ELF4,"1.35 fold enrichment (6-mer frequency, TF over GST control)"
same,binding signal,ELK4,"1.34 fold enrichment (6-mer frequency, TF over GST control)"
same,binding signal,ETV2,"1.58 fold enrichment (6-mer frequency, TF over GST control)"
same,binding signal,ELF3,"1.52 fold enrichment (6-mer frequency, TF over GST control)"
same,binding signal,CRX,"1.18 fold enrichment (6-mer frequency, TF over GST control)"
same,binding signal,ETV1,"1.36 fold enrichment (6-mer frequency, TF over GST control)"
